CBFb RUNX1 block: inhibitors of human CBF-beta and RUNX1 interaction; 230,000 tested, under 10 active; Potency, µM (titrated, usually from 59.8 µM), most hits filed as inhibitors; AlphaScreen CBFb-His/RUNX1-biotin binding, biochemical
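Interaction loss through any mechanism counts as activity. Pre-formed complex of His-CBF-beta and biotin-RUNX1 (30 nM apiece) is incubated with compound 15 min, then with 50 ng nickel and 50 ng streptavidin beads for 90 min before AlphaScreen detection.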
HPGD inh: inhibitors of human 15-hydroxyprostaglandin dehydrogenase (HPGD); 4.3% of 150,000 active; P15428; purified HPGD, NADH fluorescence kinetic, PGE2 substrate; Potency, µM, most hits filed as inhibitors; active means well fitted inhibition curve with a large enough effect, not every such curve was filed as active; inconclusive means small, poorly fitted or top-dose-only effect, or another doubt; inactive means no such curve, though single readings can be large or run the other way
Target sequence (P15428 whole entry, looked up): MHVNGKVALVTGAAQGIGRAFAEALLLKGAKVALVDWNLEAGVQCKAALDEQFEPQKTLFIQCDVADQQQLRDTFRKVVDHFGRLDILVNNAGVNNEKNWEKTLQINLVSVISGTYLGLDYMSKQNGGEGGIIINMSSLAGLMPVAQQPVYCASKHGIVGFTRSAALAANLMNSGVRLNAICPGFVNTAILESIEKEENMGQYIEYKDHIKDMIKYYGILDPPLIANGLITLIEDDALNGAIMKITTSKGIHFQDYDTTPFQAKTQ
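20 nM HPGD preincubated 15 min at room temperature with compound in 50 mM Tris-HCl pH 8, 0.01% Tween 20. Started with 1 mM NAD+ and 30 uM prostaglandin E2; NADH fluorescence (360/450 nm) read 5 times over 30-s intervals, last minus first.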
ALDH1A1 inh: blocks purified human ALDH1A1 activity. Potency, µM (series often up to 75.3 µM), actives largely listed as inhibitors. AID 1030. 7.3% of 220,000 active. P00352. Purified ALDH1A1, NADH fluorescence, propionaldehyde substrate; active means well fitted inhibition curve with a large enough effect, not every such curve was filed as active; inconclusive means small, poorly fitted or top-dose-only effect, or another doubt; inactive means no such curve, though single readings can be large or run the other way
HttQ103 aggreg: mutant huntingtin aggregation inhibition; Potency, µM (titrated, usually from 46.1 µM), usual class: inhibitors; AID 1688; PC12 HttQ103-GFP aggregates, Acumen cytometry, 40 h; 1.1% of 220,000 active; further: nearly all actives have a fitted effect of over 60% in size
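Inducible Q103 Huntingtin exon 1–GFP PC12 line, 1500 cells/well in phenol red free DMEM with 5% equine and 5% calf serum. Tebufenozide 100 nM induced expression; compounds titrated; aggregates quantified by cytometry.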
HTT cytoprotect: cytoprotection in Huntington HTT-Q103 PC12 cell model. PC12 HTT-Q103 induced, cytoprotection, ATP luminescence, 40 h. Potency, µM (doses to about 56.4 µM), usual class: activators. 0.14% of 230,000 active; further: nearly all actives have a fitted effect of over 45% in size
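Quantitative HTS on tebufenozide-induced (100 nM) PC12 cells expressing HTTQ103 exon 1–GFP; compounds tested as a concentration series; survival measured via cellular ATP.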
JMJD2E inh: inhibitors of human JMJD2E histone demethylase. B2RXH2. JMJD2E catalytic domain, FDH-coupled NADH fluorescence (FDH is formaldehyde dehydrogenase). Potency, µM (doses to about 57.1 µM), hits mostly inhibitors. 1.6% of 230,000 active. AID 2147; active means well fitted inhibition curve with a large enough effect, not every such curve was filed as active; inconclusive means small, poorly fitted or top-dose-only effect, or another doubt; inactive means no such curve, though single readings can be large or run the other way; further: nearly all actives have a fitted effect of over 50% in size
Target sequence (B2RXH2 1-337 limits assumed): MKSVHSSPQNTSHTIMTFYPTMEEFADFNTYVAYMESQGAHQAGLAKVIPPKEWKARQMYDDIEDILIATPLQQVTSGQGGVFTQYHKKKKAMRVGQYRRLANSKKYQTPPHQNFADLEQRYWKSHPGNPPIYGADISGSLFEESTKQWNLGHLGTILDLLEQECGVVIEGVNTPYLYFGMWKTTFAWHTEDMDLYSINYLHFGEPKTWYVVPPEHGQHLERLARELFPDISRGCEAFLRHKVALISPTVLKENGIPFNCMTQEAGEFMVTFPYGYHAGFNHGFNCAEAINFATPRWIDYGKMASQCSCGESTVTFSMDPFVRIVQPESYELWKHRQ
Hits are given with their value; . = inactive; ? = inconclusive; / = no result given; [ ] = remark or other dose. Rows were chosen to be rich in hits. Some 9.8% of all compounds tested hit in one or more screens of this group. Unless noted, the call rests on the fitted dose curve; in most records, active means well fitted curve in the direction sought with a large enough effect; inconclusive means small, poorly fitted or top-dose-only effect, or another doubt; inactive means no such curve, though single readings can be large; an effect the other way counts as inactive or inconclusive.

SMILES | CBFb RUNX1 block | HPGD inh | ALDH1A1 inh | HttQ103 aggreg | HTT cytoprotect | JMJD2E inh
O=C1NC(N2CCOCC2)=N/C1=C/c1ccc2c(c1)OCO2 | . | / | . | . | . | .
O=C(O)C1CC=CCC1C(=O)Nc1ccc(Oc2ccc(Cl)cc2)cc1 (configuration not stated) | . | . | 1.41µM | . | / | .
CCC(C)Sc1nc2c(c(=O)[nH]c(=O)n2C)n1Cc1ccccc1Cl (configuration not stated) | . | . | 1.26µM | ? | . | .
N#C/C(=N\Nc1ccc(F)cc1)C(=N)N1CCCCC1 | . | . | 28.2µM | . | . | .
COC(=O)[C@@]1(Cc2ccc(OC)cc2)[C@H]2c3cc(C(=O)N4CCCC4)n(Cc4ccc(Cl)c(C(F)(F)F)c4)c3C[C@H]2CN1C(=O)c1ccccc1 | . | . | . | / | 10µM | ?
CC1CC(C)(C)NC(=S)N1CC(=O)N1CCN(Cc2ccc3c(c2)OCO3)CC1 (configuration not stated) | . | / | . | . | . | .
O=C(O)CC1(O)C(=O)N(Cc2ccccc2)c2ccccc21 (configuration not stated) | . | / | 20µM | .[9.22 µM] | .[10 µM] | .
CCCNC(=O)Cn1c(=O)/c(=C\c2ccc(-c3cccc([N+](=O)[O-])c3)o2)s/c1=C\C(=O)C(C)(C)C | . | . | ? | . | .[10 µM] | .
Cc1noc(C)c1COC(=O)c1ccc(N(C)C)cc1 | . | / | ? | . | . | .
COC(=O)c1ccc(-n2nc(C(F)(F)F)c3c2-c2ccoc2CC3)cc1 | . | . | ? | . | .[10 µM] | .
CC(C)(C)[C@@H]1C=C(C(=O)Nc2ccccc2)O[C@H](OCc2ccc(CO)cc2)C1 | . | / | ? | .[9.22 µM] | .[10 µM] | .
O=C(/C(Br)=C/Nc1cc(Cl)ccc1Cl)C(F)(F)F | . | ? | 16µM | . | .[10 µM] | .
CSc1nsc(SCC(=O)Nc2nc3ccc(C)cc3s2)n1 | . | . | 40µM | . | .[10 µM] | .
COC(=O)[C@@]1(Cc2ccc(F)cc2)[C@H]2c3cc(C(=O)N(C)C)n(Cc4ccc(C)o4)c3C[C@H]2CN1C(=O)c1ccccc1 | . | 18µM | . | / | . | .
Cc1ccc(C(=O)/C=C\C(=O)c2ccc(C)cc2)cc1 | . | 2.24µM | 7.08µM | ? | .[10 µM] | .
C=CCn1c(O)c(N=NC(=S)Nc2ccccc2F)c2ccccc21 | / | / | 28.2µM | ? | . | .
Nc1c(S(=O)(=O)c2cccs2)c2nc3ccccc3nc2n1Cc1cccs1 | . | ? | ? | . | . | ?
O=C(CSc1ncnc2ccccc12)c1cccs1 | . | / | 11µM | ? | . | ?
O=C(CSc1nc2ccccc2c(=O)n1-c1ccccc1)N1CCC1 | . | / | ? | . | / | .
Cc1cccc(NC(=S)NCCC(C)C)c1 | . | 28µM | . | . | .[0.074 µM] | .
NC(=O)c1ccc(C(F)(F)F)n(Cc2ccccc2Cl)c1=O | . | . | . | . | . | .
COc1ccc(C2SCC(=O)N2CC23CC4CC(CC(C4)C2)C3)cc1 (configuration not stated) | . | . | ? | ? | . | .
O=C(O)c1ccc(SSc2ccc(C(=O)O)cn2)nc1 | / | 3.98µM | ? | / | .[10 µM] | /
Cc1nc(NCCO)c2nc(-c3ccccc3)n(CCN(C)C)c2n1 | . | ? | ? | / | . | ?
CCc1ccc[n+](-c2[nH]c(=O)sc2/C=N/NC([S-])=Nc2ccccc2)c1 | . | / | 14µM | . | .[10 µM] | 3.5µM
SMILES | CBFb RUNX1 block | HPGD inh | ALDH1A1 inh | HttQ103 aggreg | HTT cytoprotect | JMJD2E inh
N#Cc1cc2c(nc1SCC(=O)N1CCCCC1)CCCC2 | . | . | ? | . | . | .
Cc1ccc(NC(=O)CSc2nnc(-c3ccco3)c(-c3ccco3)n2)cc1 | / | 11µM | 3.2µM | . | . | ?
COc1ccc(-n2c(=O)c(-c3ccc(F)cc3)nc3cnc(OC)nc32)cc1 | / | . | . | / | . | /
O=C(NCc1ccco1)c1cccc(NS(=O)(=O)c2cccc(F)c2)c1 | . | . | ? | . | / | .
O=C(/C=C/c1ccc([N+](=O)[O-])cc1)NCc1ccco1 | . | . | . | . | .[10 µM] | .
FC(F)Sc1nc2ccccc2[nH]1 | . | / | / | .[9.22 µM] | .[10 µM] | .
C#CCOCCOCCOCCNc1nc(N2CCN(C(=O)[C@H](Cc3ccc(O)cc3)n3cc([C@@H](N)CC(C)C)nn3)CC2)nc(N2CCN(C(=O)[C@H](Cc3ccc(O)cc3)n3cc([C@@H](N)CC(C)C)nn3)CC2)n1 | . | / | 16µM | .[9.22 µM] | .[10 µM] | ?
Cc1ccc(N2C(=O)C(CC(=O)Nc3cccc(F)c3)N(C3CC3)C2=O)cc1 (configuration not stated) | . | / | 20µM | . | . | .
CCOC(=O)c1ccc2c(c1)nc(SCc1cn3ccsc3n1)n2CC | . | . | ? | . | .[10 µM] | .
NC(=O)CSc1cn(Cc2ccccc2)c2ccccc12 | . | / | 7.9µM | . | . | .
CC(=O)c1ccc(NC(=O)C2CC(=O)N(C(C)C)C2)cc1 (configuration not stated) | . | / | . | . | .[10 µM] | .
Cc1cc(C)c(Cn2cnc3ccccc32)c(C)c1 | . | / | . | . | . | .
CCN1CCCC1CNC(=O)c1ccc(Sc2ccccc2Cl)c([N+](=O)[O-])c1 (configuration not stated) | . | / | . | . | . | .
COc1ccc(N2CCN(C(=O)CCNC(=O)c3ccc(C(C)(C)C)cc3)CC2)cc1 | . | / | ? | . | . | .
COc1cccc(-n2ccnc2SCC(=O)Nc2cc(OC)ccc2OC)c1 | ? | . | . | . | . | .
CCCN1C(=O)c2ccc(C(=O)NCc3ccco3)cc2C1=O | . | . | 6.31µM | . | .[0.074 µM] | .
Cc1cccc(C(=O)NC(=S)Nc2ccc(S(=O)(=O)N3CCCCC3)cc2)c1 | . | . | 8.91µM | ? | . | .
CCCCCCOc1ccc(C(=O)O)cc1C#N | . | 20µM | . | . | / | .
CCOC(=O)c1c(C)c(-c2ccccc2)n(CC(=O)NCCCN(CC)CC)c1C | . | / | . | . | . | .
COCCNc1ncnc2ccc(-c3ccoc3)cc12 | / | / | ? | / | . | /
S=c1nc(C2CC2)[nH]c2ccccc12 | . | 16µM | 13µM | . | .[0.074 µM] | .
Cc1cc(NC(=O)Nc2cccc(Cl)c2)n(-c2ccccc2)n1 | . | / | / | .[9.22 µM] | .[10 µM] | .
Cc1ccc2cccnc2c1NC(=S)NC(=O)c1ccccc1 | . | . | 28µM | . | .[10 µM] | .
O=C1CC(SC2=NCCS2)C(=O)N1c1ccc(Cl)cc1 (configuration not stated) | . | . | ? | . | .[10 µM] | .
CCCCC(=O)NNC(=S)NC(=O)c1ccc(C)cc1 | . | / | 25.1µM | .[9.22 µM] | .[10 µM] | ?
